Compound activity (PubChem BioAssay)
TexasRed fluor: counter-screen for TRb-SRC2 inhibitors: fluorescence interference; AID 1479; TRb/SRC2 Texas Red total fluorescence interference; actives 0.29% (n = 280,000); Potency, µM (doses to about 106 µM), for inactives: at the highest dose fluorescence change, negative = quenching; active = well fitted curve in either direction with a large enough effect; inconclusive = small, poorly fitted or top-dose-only effect
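Flags fluorescent or light-absorbing compounds by total fluorescence, S + 2P, at 555 nm excitation and 632 nm emission. Mixture: 20 nM Texas Red SRC2 peptide, 0.6 uM human TRb LBD, 1 uM T3, 5% DMSO; compound exposure 5 h at ambient temperature.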
Tau ThT inhib: tau fibrillization inhibition (ThT binding). recombinant tau K18 P301L, heparin-induced fibrillization, ThT fluorescence. AID 1460. P10636. actives 2.1% (n = 270,000). Potency, µM (series often up to 57.4 µM), without a hit: top-dose activity, negative = inhibition, actives largely listed as inhibitors; also: nearly all actives have a fitted effect of over 55% in size
Target sequence (P10636 561-689 P618L limits assumed): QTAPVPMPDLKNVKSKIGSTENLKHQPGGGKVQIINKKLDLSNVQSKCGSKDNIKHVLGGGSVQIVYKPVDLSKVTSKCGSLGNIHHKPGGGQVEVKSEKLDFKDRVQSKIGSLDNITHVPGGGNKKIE
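Fibril formation assay: tau K18 P301L at 15 uM with trace Alexa 594 label, heparin inducer 20 uM, pH 7 sodium acetate buffer, 37 C for 6 hr; endpoint ThT signal.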
Tau fluor cs: counter-screen for tau fibril formation inhibitors. AID 1463. Potency, µM (top dose mostly 57.7 µM), for the others: top-dose activity change, negative = decrease. tau K18 P301L Alexa594 fluorescence, heparin fibrillization. actives 0.93% (n = 280,000); also: nearly all actives have a fitted effect of over 55% in size
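Human tau K18 P301L (15 uM unlabeled, 0.24 uM Alexa 594-labeled) in 100 mM sodium acetate pH 7 with 20 uM heparin, 6 hr at 37 C. ThT 30 uM added, 1 hr ambient; Alexa 594 FP and total fluorescence read at 555/632 nm.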
TRb SRC2 PPI: inhibitors of human thyroid hormone receptor beta-SRC2 interaction; P10828; TRbeta-SRC2 peptide binding, fluorescence polarization; receptor liganded with 1 µM T3; Potency, µM (top dose mostly 106 µM), inactives show at the top dose activity change, negative = inhibition, most hits filed as inhibitors; actives 0.065% (n = 280,000); AID 1469;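 also: plate controls were bound peptide for no effect and peptide without receptor for full effect; nearly all actives have a fitted effect of over 50% in size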
Target sequence (P10828 whole entry, looked up): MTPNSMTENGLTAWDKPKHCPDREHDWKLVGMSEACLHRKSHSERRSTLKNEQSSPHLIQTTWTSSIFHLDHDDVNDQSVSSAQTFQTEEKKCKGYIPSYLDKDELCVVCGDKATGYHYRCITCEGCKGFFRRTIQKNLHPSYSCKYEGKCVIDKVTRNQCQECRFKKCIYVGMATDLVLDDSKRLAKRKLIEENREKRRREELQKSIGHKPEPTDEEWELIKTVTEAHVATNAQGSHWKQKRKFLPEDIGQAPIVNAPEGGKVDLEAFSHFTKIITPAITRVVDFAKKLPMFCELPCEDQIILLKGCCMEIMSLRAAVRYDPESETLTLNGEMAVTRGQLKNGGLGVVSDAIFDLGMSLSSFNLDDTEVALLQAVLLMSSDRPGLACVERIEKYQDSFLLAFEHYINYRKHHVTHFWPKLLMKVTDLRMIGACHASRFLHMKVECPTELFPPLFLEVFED
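TRb LBD 0.6 uM + Texas Red SRC2 peptide 20 nM, 1 uM T3, Tris buffer w/ 5% DMSO; compound pinned, 5 h RT; FP read ex 555/em 632; normalized to unbound and bound controls.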
Tau fibril FP: inhibitors of human tau fibril formation. P10636. K18 P301L tau heparin fibrillization, Alexa594 FP, 6 h. Potency, µM (top dose mostly 57.7 µM), for the others: top-dose activity, negative = inhibition, most hits filed as inhibitors. actives 0.39% (n = 280,000). AID 1468; also: nearly all actives have a fitted effect of over 55% in size
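FP of Alexa 594-tau after heparin (20 uM) induction. Substrate: human K18 P301L, 15 uM unlabeled, 0.24 uM labeled. Buffer 100 mM sodium acetate pH 7. 6 hr, 37 C.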
Active calls of the source: *; [ ] = dose if it differs, or a comment. In the library only some 3% were active in any assay of this set; here they are far more common. Unless noted, calls follow the shape of the dose curve; as a rule, active = well fitted curve in the direction sought with a large enough effect; inconclusive = small, poorly fitted or top-dose-only effect, or another doubt; inactive = no such curve, though single readings can be large; an effect the other way counts as inactive or inconclusive. Unless noted, % is scaled to controls: 0 for no effect and ±100 for the full control effect; potency is read from the fitted curve at half-maximal effect.

Screening COc1ccccc1Nc1cc(C(=O)NCCCN2CCOCC2)c2ccccc2n1 returned TexasRed fluor -4%, Tau ThT inhib -5%, Tau fluor cs -24%, TRb SRC2 PPI 0% and Tau fibril FP 6%.
CN(C)/C=C1/Sc2ccccc2C1=O was read as TexasRed fluor 3%, Tau ThT inhib inconclusive, Tau fluor cs -5%, TRb SRC2 PPI 3% and Tau fibril FP 2%.
`Cc1ccc(C(=O)ONc2ccc(N=NC(=O)c3ccccc3O)cc2)cc1` gave TexasRed fluor -4%, Tau ThT inhib 2.2µM*, Tau fluor cs inconclusive, TRb SRC2 PPI -7% and Tau fibril FP -3%.
For CCOC(=O)c1c(C)c(C(=O)NCc2ccc(Cl)cc2)c(C)n1C the results were TexasRed fluor inconclusive, Tau ThT inhib -10%, Tau fluor cs -11%, TRb SRC2 PPI -6% and Tau fibril FP -14%.
For Cc1cc(C)nc(NS(=O)(=O)c2ccc(N)cc2)n1 the results were TexasRed fluor -2%, Tau ThT inhib -4%, Tau fluor cs -3%, TRb SRC2 PPI 3% and Tau fibril FP 7%.
For O=C(/C=C/c1ccccc1)c1cc(Br)ccc(=O)c1O the results were TexasRed fluor inconclusive, Tau ThT inhib 14µM*, Tau fluor cs inconclusive, TRb SRC2 PPI -8% and Tau fibril FP inconclusive.
Screening COc1ccc2[nH]cc(/C=N/NS(=O)(=O)c3ccc(C)cc3)c2c1 returned TexasRed fluor -2%, Tau ThT inhib inconclusive, Tau fluor cs 13µM*[quencher], TRb SRC2 PPI 1% and Tau fibril FP 15%.
`CC1(C)CC(=O)C(C(c2ccco2)C2C(=O)CC(C)(C)CC2=O)C(=O)C1` gave TexasRed fluor 1%, Tau ThT inhib 28µM*, Tau fluor cs -24%, TRb SRC2 PPI -2% and Tau fibril FP inconclusive.
O=C(Nc1ccc(Cl)cc1)Nc1nc(-c2sccc2Br)cs1 was read as TexasRed fluor 1%, Tau ThT inhib inconclusive, Tau fluor cs inconclusive, TRb SRC2 PPI 0% and Tau fibril FP inconclusive.
`Cc1ccc(/C=[N+](\[O-])c2ccc(N(C)C)cc2)c2nsnc12` gave TexasRed fluor 40µM*[fluorescent], Tau ThT inhib 6.3µM*, Tau fluor cs inconclusive, TRb SRC2 PPI 35µM* and Tau fibril FP 32µM*.
C/C(=N\NC(=O)c1ccc(N/N=C(\C)c2ccc(O)cc2)cc1)c1ccc(O)cc1 was read as TexasRed fluor -8%, Tau ThT inhib 3.2µM*, Tau fluor cs 16µM*[quencher], TRb SRC2 PPI 2% and Tau fibril FP inconclusive.
`CN(C)CCNC(=O)C1CCN(Cc2cc3ccccc3n2Cc2ccccc2)CC1` gave TexasRed fluor -2%, Tau ThT inhib -5%, Tau fluor cs -9%, TRb SRC2 PPI 1% and Tau fibril FP -13%.
For N#C/C(=C\c1ccccn1)c1nc2ccccc2s1 the results were TexasRed fluor 1%, Tau ThT inhib 8.9µM*, Tau fluor cs 14µM*[quencher], TRb SRC2 PPI 0% and Tau fibril FP inconclusive.
CN(C)c1ccc(/C=N/NC(=O)CCc2c[nH]c3ccccc23)cc1 was read as TexasRed fluor -2%, Tau ThT inhib 8.9µM*, Tau fluor cs inconclusive, TRb SRC2 PPI 4% and Tau fibril FP 6%.
For COc1ccc(CNc2cc(NCCCO)c([N+](=O)[O-])c3nonc23)cc1 the results were TexasRed fluor -1%, Tau ThT inhib 3%, Tau fluor cs -4%, TRb SRC2 PPI 10% and Tau fibril FP 5%.
COc1cc(/C=C2\SC(c3ccc(C)cc3)=NC2=O)cc(OC)c1O was read as TexasRed fluor -12%, Tau ThT inhib 5µM*, Tau fluor cs inconclusive, TRb SRC2 PPI -6% and Tau fibril FP inconclusive.
Screening CCCCCCCCCc1ccccc1 returned TexasRed fluor -2%[201 µM] and TRb SRC2 PPI 7%[201 µM].
Cc1ccc(N/C=C/C(=O)c2sc(-c3ccccc3)nc2C)cc1 was read as TexasRed fluor 1%, Tau ThT inhib 2µM*, Tau fluor cs -28%, TRb SRC2 PPI 1% and Tau fibril FP 0%.
`Cc1ccc2nc(-c3c[nH]c4ccccc34)c(Nc3ccccc3)n2c1` gave TexasRed fluor inconclusive, Tau ThT inhib -7%, Tau fluor cs inconclusive, TRb SRC2 PPI -5% and Tau fibril FP 2%.
Screening C[C@@]12C=Cc3occc3[C@H]1CC[C@]13CC(=O)[C@@H](CC[C@H]12)C3 returned TexasRed fluor -4% and TRb SRC2 PPI -3%.
CC(=O)Nc1ccccc1 was read as TexasRed fluor -2%, Tau ThT inhib -1%, Tau fluor cs -1%, TRb SRC2 PPI 2% and Tau fibril FP 8%.
Screening CCOC(=O)c1cccc(NC(=O)NCCc2c(C)nn(C)c2C)c1 returned TexasRed fluor 0%, Tau ThT inhib -7%, Tau fluor cs -3%, TRb SRC2 PPI -3% and Tau fibril FP 1%.
`CCNC(=O)c1ccc(-n2c(-c3ccccc3)cc3c2CCCCC3)cc1` gave TexasRed fluor -12%, Tau ThT inhib 21%, Tau fluor cs inconclusive, TRb SRC2 PPI 4% and Tau fibril FP 11µM*.
CCOC(=O)/C(=C\c1cccc(O)c1)c1nc2sc(C)c(C)c2c(=O)[nH]1 was read as TexasRed fluor -1%, Tau ThT inhib 20µM*, Tau fluor cs -16%, TRb SRC2 PPI 3% and Tau fibril FP inconclusive.
COc1cccc(OCCNc2cc(N3CCCCC3)ccc2[N+](=O)[O-])c1 was read as TexasRed fluor -2%, Tau ThT inhib inconclusive, Tau fluor cs inconclusive, TRb SRC2 PPI -8% and Tau fibril FP -3%.
Cn1nc(C(=O)Nc2ccc(F)c(Cl)c2)c2c1-c1ccccc1S(=O)(=O)C2 was read as TexasRed fluor 0.0063µM*[quencher], Tau ThT inhib -20%, Tau fluor cs -11%, TRb SRC2 PPI -25% and Tau fibril FP -4%.
Screening Brc1ccc(-c2csc(-c3c[nH]c4ccccc34)n2)cc1 returned TexasRed fluor -1%, Tau ThT inhib inconclusive, Tau fluor cs inconclusive, TRb SRC2 PPI 7% and Tau fibril FP -6%.
Screening Oc1[nH]c2ccc(Br)cc2c1N=NC(=S)Nc1ccc(F)cc1 returned TexasRed fluor -2%, Tau fluor cs 7%[0.0958 µM], TRb SRC2 PPI 4% and Tau fibril FP -3%[0.0958 µM].
